# Assay outcomes (PubChem BioAssay)
# MITF TRPM1 inh: inhibitors of MITF-dependent TRPM1 promoter reporter, primary screen, cell-based, SK-MEL-5, single point, luciferase; SK-MEL-5 TRPM1 promoter luciferase, 24 h; inhibition, % at 12.5 µM; 330,000 compounds, 0.83% hits; AID 488899, 2010;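 active = mean inhibition across replicates of 60% or more, whatever share of single replicates reaches that level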
# TROY signal inh: inhibitors of TROY-driven NF-kB signaling, primary screen, Q293 LMP1-TROYcd cells, NF-kB luciferase, uHTS. 360,000 compounds, 0.98% hits. inhibition, % at 10 µM. AID 1347056, 2019. Q293 LMP1-TROYcd NF-kB luciferase reporter, 4 h;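 active = compounds whose plate-normalised and pattern-corrected inhibition of the luciferase reporter signal at the single screening dose is 50% or more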
# Shn3 inh set2: reduction of Shn3 3'UTR firefly luciferase signal, primary screen, Schnurri-3 inhibitor project, cell-based, Clone20 osteoblasts, set 2; AID 588674, 2011; 360,000 compounds, 0.52% hits; Clone20 osteoblast Shn3 3'UTR firefly luciferase, 24 h; inhibition, % at 12.5 µM;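 active = mean inhibition of at least 75% with every replicate also reaching 75%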;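 also: 0% = median of neutral control wells and 100% = pilot-screen positive control compound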
# TWEAK-Fn14 inh: inhibitors of TWEAK-Fn14 signaling, primary screen, luciferase reporter cells, uHTS; inhibition, % at 10 µM; 360,000 compounds, 2% hits; TWEAK-stimulated Fn14 reporter cells, luciferase luminescence, 8 h; in the data active = inhibition above about 50%
# Peg3 promoter: Peg3 promoter-driven luciferase inhibitors, primary screen, cell-based, HeLa, luciferase luminescence | inhibition, % at 20 µM | HeLa PEG-Prom luciferase reporter, overnight | AID 588405, 2011 | 360,000 compounds, 1.7% hits;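 active = inhibition of at least 50% at 20 µM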
# LMP1 NFkB inh: EBV LMP1-driven NF-kappaB luciferase reporter inhibitors, primary screen, cell-based, luminescence, single point. LMP1-induced NF-kappaB luciferase reporter cells. inhibition, % at 12.5 µM. 350,000 compounds, 0.69% hits. AID 504558, 2011; in the data active = inhibition above about 41%;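 also: 0% = neutral control wells and 100% = reference inhibitor control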
# * hit, by the source's call; x = no result shown. Only some compounds are listed: those with a hit (about 4.1% of all), similar ones and a draw of the others.
SMILES,MITF TRPM1 inh,TROY signal inh,Shn3 inh set2,TWEAK-Fn14 inh,Peg3 promoter,LMP1 NFkB inh
COc1ccc(CN2Cc3cnnn3-c3ccccc3C2C#N)cc1 (configuration not stated),98*,46,-21,74*,93*,15
COc1cc(C(=O)NN=Cc2ccc(N(CCCl)CCCl)cc2)cc(OC)c1OC,1,30,-20,-5,8,34
Cc1ccccc1-n1c(C)nc2ccsc2c1=O,-7,2,-12,55*,3,-4
N=C(N)c1c(O)n(C2CCCCC2)c(=O)n(C2CCCCC2)c1=O,20,23,45,36,77*,-13
NC(Cc1ccc(O)cc1)C(=O)NN=Cc1ccc(N(CCCl)CCCl)cc1 (configuration not stated),4,-17,12,-11,-2,48*
CC(=O)NC(C)Cc1ccccc1 (configuration not stated),4,x,-1,81*,5,2
CC12CCC3C(CCC4(O)CC(O)CCC34C=NO)C1(O)CCC2C1=COC(=O)C1 (configuration not stated),69*,35,11,76*,97*,62*
CCOC(=O)c1c(N)n(CCN2CCCCC2)c2nc3ccccc3nc12,9,3,25,-11,21,-7
CC1([N+](=O)[O-])COP(=O)(NCc2cccnc2)OC1 (configuration not stated),6,8,0,-12,0,-2
CCc1nc2ccccc2c(=O)n1-c1ccccc1OC,0,9,-17,13,2,4
Cn1c(O)c(C(=Nc2ccccc2)SCc2ccc(Cl)cc2)c(=O)n(C)c1=O,10,-20,1,0,-5,-6
C[C@]12CCC3C(CCC4=CC(O)CC[C@@]43/C=N/O)C1(O)CCC2C1=CC(=O)OC1 (some centres not stated),86*,41,14,84*,105*,3
O=C(O)c1ccc(N=Cc2c(O)[nH]c(=O)[nH]c2=O)cc1,-7,10,-3,5,1,-10
CCOc1ccc(-n2c(O)c(C=Nc3ccc(N4CCOCC4)cc3)c(=O)[nH]c2=O)cc1,7,x,8,91*,0,3
COc1ccc(-n2nnnc2C(c2ccccc2)N2CCC(n3c(=O)[nH]c4ccccc43)CC2)cc1 (configuration not stated),x,23,2,43,64*,x
Cn1nnc(CC[N+](C)(C)C)n1,10,-10,6,8,6,20
CCOC(=O)CNC(=O)N1Cc2ccc(Br)cc2-n2nncc2C1,x,6,-17,17,11,x
O=c1c2ccccc2nc(/C=C/c2ccc([N+](=O)[O-])o2)n1-c1ccc(O)cc1,94*,33,98*,93*,103*,86*
COc1ccc2[nH]c(C)c(CCN3CCC(=O)C(C)C3C)c2c1 (configuration not stated),0,6,-8,19,4,-7
CC(C)(C)c1cc(C=C(C#N)C#N)cc(C(C)(C)C)c1O,84*,57*,93*,73*,56*,24
Clc1cccc(N2Cc3cc(-c4ccccc4)ccc3-n3nncc3C2)c1,x,-14,51,50,101*,x
C[C@]12CC[C@H](O)C[C@@H]1CC[C@H]1[C@H]3CCC(=O)[C@@]3(C)CC[C@@H]12,x,-2,33,-33,-4,1
COc1ccc(C(O)CNC(C)C)c(F)c1OC (configuration not stated),-11,-8,2,-1,-2,11
O=C(c1ccc(Cl)cc1)C1CCCN(Cc2cccc3cnccc23)C1 (configuration not stated),8,85*,73,21,13,13
COc1ccc(C=C2C(=O)NC(=S)NC2=O)cc1,6,-2,9,-1,0,-2
SMILES,MITF TRPM1 inh,TROY signal inh,Shn3 inh set2,TWEAK-Fn14 inh,Peg3 promoter,LMP1 NFkB inh
C[C@]12CC[C@H]3[C@@H](CC[C@]4(O)C[C@@H](O)CC[C@]34C=O)[C@@]1(O)CC[C@@H]2C1=CC(=O)OC1,86*,40,2,75*,94*,38
COc1ccc(CN2Cc3cnnn3-c3ccccc3C2c2ccccc2)cc1 (configuration not stated),1,8,0,-18,39,-11
ClCC(Br)CBr (configuration not stated),-2,17,14,1,-8,-6
O=c1ccc2cc3ccoc3c(O)c2o1,x,-1,4,7,4,-17
CCCCn1c(NC(=O)c2ccc(Br)o2)c(C(=O)OCC)c2nc3ccccc3nc21,-5,59*,-7,71*,22,-9
CC(C)c1ccc(N2C(=O)NC(=O)/C(=C/C=C/c3ccco3)C2=O)cc1,99*,-10,30,19,74*,-28
Cc1cc(Cl)ccc1C(=O)C1CCCN(C2CCSCC2)C1 (configuration not stated),2,-20,-3,-2,4,-40
CCOC(=O)C1(c2ccccc2)CCN(CC(=O)c2ccc(NC(C)=O)cc2)CC1,0,-7,-17,16,0,0
CN1C(=O)C(C)(C2=CCCCC2)C(=O)NC1=S (configuration not stated),3,2,-6,17,93*,1
O=C1N[C@H](Cc2ccccc2)C(=O)N2[C@@H]3[C@H](C[C@@H]12)c1ccccc1N3OOSc1ccccc1,-21,-6,-18,13,-12,-7
COc1ccc(-n2nnnc2C(c2cccc3ccccc23)N2CCC3(CC2)C(=O)NCN3c2ccccc2)cc1 (configuration not stated),x,10,5,53*,15,x
Cc1cccc(C)c1-n1nnnc1C(c1cc2ccccc2o1)N1CCC(n2c(=O)[nH]c3ccccc32)CC1 (configuration not stated),x,77*,96*,102*,102*,x
COc1ccc(CNC(=O)C(NC(C)=O)C(C)C)cc1OC (configuration not stated),1,-9,32,2,-7,0
CSCCC(c1nnnn1-c1ccc2c(c1)OCCO2)N1CCC(n2c(=O)[nH]c3ccccc32)CC1 (configuration not stated),x,27,73,26,75*,x
O=C(CCc1nnc2ccc(NCc3ccc(F)cc3)nn12)N1CCC2(CC1)OCCO2,4,10,-3,-6,5,4
